Reference: PubChem BioAssay
Results filed as inconclusive are left out. Calls of active or inactive are those of the source.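 How the source made its calls, unless noted: active means normalized viability below 100% at a tested concentration; inactive means the rest.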

Columns and labels:
[1] = viability loss in pontine glioma line – cell-based, SU-DIPG-XIII, MIPE4.0, CellTiter-Glo, qHTS, dose response (AID 1347061; cut-off not given, nearly all actives have AC50 up to about 37 µM;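 further: cells exposed to compound for 48 hours before readout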); conditions: CellTiter-Glo ATP luminescence
[2] = viability loss in pontine glioma line – cell-based, JHH-DIPG-1, MIPE4.0, CellTiter-Glo, qHTS, dose response (AID 1347062; cut-off not given, nearly all actives have AC50 up to about 27 µM;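 on AC50: cells exposed to compound for two days before readout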); conditions: JHH-DIPG-1 viability, CellTiter-Glo ATP luminescence
[3] = viability loss in pontine glioma line – cell-based, SU-DIPG-XXV, MIPE5.0, CellTiter-Glo, qHTS, dose response (AID 1347065; cut-off not given, nearly all actives have AC50 up to about 26 µM;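 further: cells exposed to compound for 48 hours before ATP readout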); conditions: CellTiter-Glo ATP luminescence
[4] = growth inhibition of DIPG cells – cell-based, MIPE4.0 library, CellTiter-Glo luminescence, qHTS (AID 1347066; cut-off not given, nearly all actives have AC50 up to about 30 µM;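 further: cells exposed to compound for 48 hours before readout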); conditions: SU-DIPG-VI viability, CellTiter-Glo ATP luminescence
[5] = growth inhibition of DIPG cells – cell-based, MIPE5.0 library, qHTS (AID 1347068; cut-off not given, nearly all actives have IC50 up to about 30 µM;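 on IC50: cells exposed to compound for 48 hours before viability readout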); conditions: SU-DIPG-XXV viability
[6] = JHH-DIPG-1 glioma cell viability, MIPE5.0 library, CellTiter-Glo luminescence, qHTS (AID 1347067; cut-off not given, nearly all actives have AC50 up to about 26 µM;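 further: cells exposed to compound for 48 hours before readout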); conditions: JHH-DIPG-1 glioma viability, CellTiter-Glo ATP luminescence
[7] = compounds altering HSF1 focus formation in cells – imaging, Selleck Cancer Library (AID 1347162; in the data active means plate-normalised HSF1 focus index below about 0.46); conditions: human cells, HSF1 nuclear foci imaging, at 10 µM; SSMD: measured here: HSF1 foci SSMD mean; cell count: measured here: cell number; plate-normalised HSF1 focus index: stronger effect = lower value
[8] = viability loss in pontine glioma line – cell-based, SU-DIPG-XIII, MIPE5.0, CellTiter-Glo, qHTS, dose response (AID 1347064; cut-off not given, nearly all actives have AC50 up to about 23 µM;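 on AC50: cells exposed to compound for 48 hours before the viability read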); conditions: CellTiter-Glo ATP luminescence
[9] = viability loss with induced miR-34 in A549 – imaging, A549 dox-inducible miR-34, nuclei and caspase counts, primary screen (AID 1347080;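 active means compounds whose cell count with miR-34 switched on is under 0.7 times the count with it off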); conditions: A549 miR-34 inducible, Hoechst nuclei count, 48 h
[10] = MELAS cybrid and Rieske KO viability enhancers – cell-based, MELAS cybrids, Rieske KO mouse fibroblasts, CellTiter-Glo, primary screen (AID 1508586;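 active means mean z-score across replicates of 1.96 or higher in either the MELAS or the Rieske mutant cell line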;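 further: z relative to plate mean and SD of compound and empty wells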); conditions: low glucose
[11] = drug combination growth inhibition, ovarian cancer – cell-based, oncology-focused library, rucaparib conditional, profiling panel (AID 1508598); conditions: patient-derived ovarian cancer cells, CellTiter-Glo viability, 144 h, stronger effect = lower value
[12] = stronger effect = lower value, cell number ratio, induced over uninduced
[13] = measured here: relative caspase fold change +Dox/-Dox
[14] = measured here: total cells with miR-34 induction, stronger effect = lower value
[15] = measured here: total cells without miR-34 induction
[16] = MELAS cybrid survival, CellTiter-Glo 48 h, stronger effect = higher value
[17] = Rieske KO mouse fibroblast survival, CellTiter-Glo 72 h

O=C(NCc1ccccc1)[C@H](Cc1ccccc1)NC(=O)[C@H]1O[C@@H]1C(=O)NCCc1ccc(O)cc1
active: IC50 [5] 18.6 µM
inactive: outcome [1] | outcome [2] | outcome [3] | outcome [4]

Cc1c(-c2cccc3c(CCCOc4cccc5ccccc45)c(C(=O)O)n(Cc4cccnc4)c23)c(COc2ccc(N3CCN([S+](=O)([O-])N(C)C)CC3)cc2)nn1C
active: AC50 [4] 23.5 µM
inactive: outcome [1] | outcome [2]

CCCCn1c(=O)n(Cc2ccccc2F)c(=O)c2[nH]c(Cc3ccc(NC(C)=O)cc3)nc21
6960: cell count [7]
3.98: SSMD [7]
inactive: outcome [1] | outcome [2] | outcome [4] | outcome [6] | outcome [5] | plate-normalised HSF1 focus index [7] 1.24

COc1cc(OC2CCN(C)CC2)ccc1Nc1ncc2c(n1)n(C1CCCC1)c(=O)n2C
active: AC50 [1] 16.6 µM | AC50 [2] 18.7 µM | AC50 [8] 18.6 µM | AC50 [3] 13.2 µM | AC50 [6] 14.8 µM | IC50 [5] 16.6 µM | viability ([11]; at 0.0195 µM, OCI-P5x cells, without rucaparib) 94% | viability ([11]; at 0.0781 µM, OCI-C5x cells, with rucaparib 10 µM, 100% = cells with rucaparib alone) 96.6% | viability ([11]; at 1.25 µM, OCI-C5x cells, with rucaparib 10 µM, 100% = cells with rucaparib alone) 48.8% | viability ([11]; at 1.25 µM, OCI-P5x cells, without rucaparib) 64.7% | viability ([11]; at 5 µM, OCI-C5x cells, with rucaparib 10 µM, 100% = cells with rucaparib alone) 46.3% | viability ([11]; at 5 µM, OCI-P5x cells, with rucaparib 20 µM, 100% = cells with rucaparib alone) 76.9% | viability ([11]; at 5 µM, OCI-P5x cells, without rucaparib) 28.1%
5400: cell count [9, 14]
7430: cell count [7]
5490: cell count [9, 15]
0.864: fold change [9, 13]
1.43: SSMD [7]
inactive: fold change [9, 12] 0.984 | plate-normalised HSF1 focus index [7] 1.05 | z-score [10, 16] -0.255 | viability ([11]; at 0.000305 µM, OCI-C5x cells, with rucaparib 10 µM, 100% = cells with rucaparib alone) 107% | viability ([11]; at 0.000305 µM, OCI-C5x cells, without rucaparib) 133% | viability ([11]; at 0.000305 µM, OCI-P5x cells, with rucaparib 20 µM, 100% = cells with rucaparib alone) 116% | viability ([11]; at 0.000305 µM, OCI-P5x cells, without rucaparib) 112% | viability ([11]; at 0.00122 µM, OCI-C5x cells, with rucaparib 10 µM, 100% = cells with rucaparib alone) 107% | viability ([11]; at 0.00122 µM, OCI-C5x cells, without rucaparib) 125% | viability ([11]; at 0.00122 µM, OCI-P5x cells, with rucaparib 20 µM, 100% = cells with rucaparib alone) 117% | viability ([11]; at 0.00122 µM, OCI-P5x cells, without rucaparib) 115% | viability ([11]; at 0.00488 µM, OCI-C5x cells, with rucaparib 10 µM, 100% = cells with rucaparib alone) 107% | viability ([11]; at 0.00488 µM, OCI-C5x cells, without rucaparib) 120% | viability ([11]; at 0.00488 µM, OCI-P5x cells, with rucaparib 20 µM, 100% = cells with rucaparib alone) 110% | viability ([11]; at 0.00488 µM, OCI-P5x cells, without rucaparib) 108% | viability ([11]; at 0.0195 µM, OCI-C5x cells, with rucaparib 10 µM, 100% = cells with rucaparib alone) 105% | viability ([11]; at 0.0195 µM, OCI-C5x cells, without rucaparib) 113% | viability ([11]; at 0.0195 µM, OCI-P5x cells, with rucaparib 20 µM, 100% = cells with rucaparib alone) 112% | viability ([11]; at 0.0781 µM, OCI-C5x cells, without rucaparib) 120% | viability ([11]; at 0.0781 µM, OCI-P5x cells, with rucaparib 20 µM, 100% = cells with rucaparib alone) 118% | viability ([11]; at 0.0781 µM, OCI-P5x cells, without rucaparib) 110% | viability ([11]; at 0.313 µM, OCI-C5x cells, with rucaparib 10 µM, 100% = cells with rucaparib alone) 101% | viability ([11]; at 0.313 µM, OCI-C5x cells, without rucaparib) 124% | viability ([11]; at 0.313 µM, OCI-P5x cells, with rucaparib 20 µM, 100% = cells with rucaparib alone) 122% | viability ([11]; at 0.313 µM, OCI-P5x cells, without rucaparib) 111% | viability ([11]; at 1.25 µM, OCI-C5x cells, without rucaparib) 115% | viability ([11]; at 1.25 µM, OCI-P5x cells, with rucaparib 20 µM, 100% = cells with rucaparib alone) 106% | viability ([11]; at 5 µM, OCI-C5x cells, without rucaparib) 115%
0.614: z-score [10, 17]

NC(=O)c1noc([C@H](CCCC2CCCCC2)CC(=O)NO)n1
active: AC50 [2] 23.5 µM
inactive: outcome [1] | outcome [4] | outcome [6] | outcome [5]

COc1ccc(Cc2nccc3cc(OC)c(OC)cc23)cc1OC
inactive: outcome [1] | outcome [2] | outcome [8] | outcome [3] | outcome [4]

O=C(O)C1(Cc2cccc(Nc3nccs3)n2)CCC(Oc2cccc(Cl)c2F)CC1 (centres undefined)
3280: cell count [9, 15]
0.491: fold change [9, 13]
3320: cell count [9, 14]
inactive: outcome [1] | outcome [2] | outcome [8] | outcome [4] | outcome [5] | fold change [9, 12] 1.01 | z-score [10, 16] -0.373
0.69: z-score [10, 17]
